Data as given in PubChem BioAssay (NCATS).
Records with an inconclusive call do not appear. The source made the active and inactive calls. Unless noted, calls come from the whole dose curve.

Experiments:
[1] = Validation screen for inhibitors of Lassa infection (AID 463096); note: % is set by controls: 0 for no effect and ±100 for the full control effect
[2] = Inducers of the Endoplasmic Reticulum Stress Response (ERSR) in human glioma: Validation (AID 504836; active = well fitted curve in the direction sought with a large enough effect; an effect the other way counts as inactive or inconclusive; note: 0% is about no effect)
Outline: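 Stably transfected U87-MG glioma cells carrying a GRP78-based luciferase sensor; 16 h compound incubation. Luminescence end-point read 10 min after Bright-Glo addition at room temperature.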

[3] = qHTS for Inhibitors of the Functional Ribonucleoprotein Complex (vRNP) of Lassa (LASV) Arenavirus: LASV Primary Screen - GLuc reporter signal (AID 1347082; calls by dose curve; tested in HEK293 reporter line; note: % is set by controls: 0 for no effect and ±100 for the full control effect; nearly all actives have a fitted effect of over 60% in size)
[4] = qHTS for Inhibitors of the Functional Ribonucleoprotein Complex (vRNP) of Lassa (LASV) Arenavirus: Viability assay - alamar blue signal for LASV Primary Screen (AID 1347083; calls by dose curve; tested in HEK293 reporter line; note: % is set by controls: 0 for no effect and ±100 for the full control effect; nearly all actives have a fitted effect of over 80% in size)
[5] = qHTS for Inhibitors of the Functional Ribonucleoprotein Complex (vRNP) of Lymphocytic Choriomeningitis Arenaviruses (LCMV): Viability assay - alamar blue signal for LCMV Primary Screen (AID 1347085; calls by dose curve; tested in HEK293 reporter line; note: % is set by controls: 0 for no effect and ±100 for the full control effect; nearly all actives have a fitted effect of over 80% in size)
[6] = molecular target: Nucleoprotein (Lymphocytic choriomeningitis virus (strain Armstrong)) (UniProt P09992); assay: qHTS for Inhibitors of the Functional Ribonucleoprotein Complex (vRNP) of Lymphocytic Choriomeningitis Arenaviruses (LCMV): LCMV Primary Screen - GLuc reporter signal (AID 1347086); note: % is set by controls: 0 for no effect and ±100 for the full control effect; nearly all actives have a fitted effect of over 70% in size
[7] = Primary qHTS for inhibitors of SARS-S pseudo-typed particle cell entry (AID 1479145); note: nearly all actives have a fitted effect of over 45% in size; note: potency is the fitted concentration of half-maximal effect; for activity change, negative = inhibition: % is set by controls: 0 for no effect and ±100 for the full control effect
[8] = Primary qHTS for Huh7 cytotoxicity: counterscreen for inhibitors of MERS-S pseudotyped particle cell entry (AID 1479147); details: outcome: dose series up to 57.1 µM unless noted; for activity change, negative = cytotoxicity: % is set by controls: 0 for no effect and ±100 for the full control effect
[9] = Primary qHTS for inhibitors of MERS-S pseudo-typed particle cell entry (AID 1479149); note: nearly all actives have a fitted effect of over 60% in size; note: potency is the fitted concentration of half-maximal effect
[10] = Primary qHTS for Vero E6 cytotoxicity: counterscreen for inhibitors of SARS-S pseudo-typed particle cell entry (AID 1479150); details: outcome: dose series up to 57.1 µM unless noted; for activity change, negative = cytotoxicity: % is set by controls: 0 for no effect and ±100 for the full control effect
[11] = Cytotoxicity counterscreen for inhibitors of SARS-CoV-2 cell entry (AID 1645845); note: nearly all actives have a fitted effect of over 50% in size
Outline: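 Counterscreen run in the same HEK293-ACE2 line as the pseudotyped-particle entry assay, without particles. Viability after 48 h at 37 C was read as ATP luminescence, scaled between cell-containing and cell-free wells.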

[12] = Primary qHTS to identify inhibitors of SARS-CoV-2 cell entry (AID 1645846); details: activity change, negative = inhibition: at 57.1 µM (top of the series) unless noted; note: nearly all actives have a fitted effect of over 45% in size
Outline: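 Data are normalized to wells receiving SARS-CoV-2-S pseudoparticles and those given bald particles. Entry signal was luciferase luminescence in stable hACE2 Expi293F cells, 48 hr post-infection, after 1 hr compound pretreatment.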

[13] = molecular target: Alpha-galactosidase (Coffea arabica) (UniProt Q42656); assay: Counterscreen for Glucocerebrosidase Inhibitors: qHTS Assay for Coffee Bean alpha-Galactosidase at pH 4.5 (AID 957; active = well fitted curve in the direction sought with a large enough effect; an effect the other way counts as inactive or inconclusive;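 note: plate controls were enzyme alone for no effect and no enzyme for full effect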)
Outline: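 Fluorogenic read-out: 4-methylumbelliferone at Ex 365/Em 440 nm after NaOH/glycine stop (pH 10). Enzyme 2 nM, 4-MU-alpha-galactoside 80 uM, citrate buffer pH 4.5, 20 min RT; normalized to no-enzyme and enzyme controls.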

[14] = molecular target: Alpha-galactosidase (Coffea arabica) (UniProt Q42656); assay: Counterscreen for Glucocerebrosidase Inhibitors: qHTS Assay for Coffee Bean alpha-Galactosidase at pH 5.9 (AID 998; active = well fitted curve in the direction sought with a large enough effect; an effect the other way counts as inactive or inconclusive;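 note: plate controls were uninhibited enzyme for no effect and no-enzyme basal signal for full effect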)
Outline: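 Enzyme 2 nM + cpd (0.7 nM–77 uM titration) + 4-MU-alpha-Gal 80 uM, pH 5.9 citrate/Tween-20, RT 20 min, NaOH/glycine stop pH 10, fluor 365/440. Normalized to no-enzyme and full-activity controls; Hill-fit AC50.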

[15] = Confirmatory qHTS to identify inhibitors of SARS-CoV-2 cell entry (AID 1645844); note: potency is the fitted concentration of half-maximal effect; nearly all actives have a fitted effect of over 45% in size
Outline: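 HEK293-ACE2, overnight seeding; cpd 1 h, 37C/5% CO2; + SARS-CoV-2-S MLV PP (Wuhan-Hu-1, ΔC19); 48 h; Bright-Glo luminescence. Data normalised to S PP and bald PP wells.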

[16] = VSVG counterscreen qHTS to identify inhibitors of SARS-CoV-2 cell entry (AID 1645847); note: potency is the fitted concentration of half-maximal effect; nearly all actives have a fitted effect of over 65% in size
Outline: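 Counterscreen using VSV-G (not spike) pseudotyped MLV particles on ACE2-expressing Expi293F cells after 1 h compound preincubation; infection ran 48 h at 37 °C. Data normalized to VSV-G PP and bald-PP wells.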

Chain of Nucleoprotein (Lymphocytic choriomeningitis virus (strain Armstrong)) (P09992 whole entry, looked up): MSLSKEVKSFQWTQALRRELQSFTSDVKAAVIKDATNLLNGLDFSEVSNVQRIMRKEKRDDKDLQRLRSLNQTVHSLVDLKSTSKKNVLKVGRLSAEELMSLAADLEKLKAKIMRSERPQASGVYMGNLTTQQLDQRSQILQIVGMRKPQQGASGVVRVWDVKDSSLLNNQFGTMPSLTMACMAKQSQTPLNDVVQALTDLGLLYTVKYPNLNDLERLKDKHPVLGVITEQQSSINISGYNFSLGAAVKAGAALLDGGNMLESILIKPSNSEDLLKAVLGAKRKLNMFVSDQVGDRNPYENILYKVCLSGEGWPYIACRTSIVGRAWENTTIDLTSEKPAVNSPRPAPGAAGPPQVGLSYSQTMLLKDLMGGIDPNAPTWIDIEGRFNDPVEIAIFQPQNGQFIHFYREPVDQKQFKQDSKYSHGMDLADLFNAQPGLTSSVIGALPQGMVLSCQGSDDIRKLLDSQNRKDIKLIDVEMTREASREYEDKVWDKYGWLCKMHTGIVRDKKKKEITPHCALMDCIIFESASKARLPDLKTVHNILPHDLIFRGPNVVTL
Chain of Alpha-galactosidase (Coffea arabica) (Q42656 whole entry, looked up): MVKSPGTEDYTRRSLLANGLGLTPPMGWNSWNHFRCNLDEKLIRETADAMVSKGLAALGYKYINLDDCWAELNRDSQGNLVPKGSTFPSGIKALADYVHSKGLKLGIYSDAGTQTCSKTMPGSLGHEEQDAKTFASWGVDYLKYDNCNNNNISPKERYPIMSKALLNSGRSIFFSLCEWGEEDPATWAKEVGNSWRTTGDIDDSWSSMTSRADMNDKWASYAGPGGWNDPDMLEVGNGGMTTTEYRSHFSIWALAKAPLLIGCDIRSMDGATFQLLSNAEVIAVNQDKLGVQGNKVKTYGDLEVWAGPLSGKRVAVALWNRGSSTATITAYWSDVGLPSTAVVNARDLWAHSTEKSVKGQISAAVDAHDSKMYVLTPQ

CCC(NC(C)C)C(O)c1ccc(O)c(O)c1 (centres undefined)
inactive: Potency [1] | outcome [2] | Potency [3] | Potency [4] | Potency [5] | Potency [6] | Potency [7] | outcome [8] | Potency [9] | outcome [10] | Potency [11]
-5.57%: activity change, negative = inhibition [12]

Nc1cccc2c1C(=O)N(C1CCC(=O)NC1=O)C2=O (centres undefined)
inactive: Potency [3] | Potency [4] | Potency [5] | Potency [6] | outcome [8] | Potency [9] | outcome [10] | Potency [11]
-12.7%: activity change, negative = inhibition [12]

CCCCCCCCCCCC(=O)OCC(O)CO (centres undefined)
inactive: Potency [3] | Potency [4] | Potency [5] | Potency [6] | Potency [7] | outcome [8] | Potency [9] | outcome [10] | Potency [11] | Potency [12]

CCc1cc2c(cc1N1CCC(N3CCOCC3)CC1)C(C)(C)c1[nH]c3cc(C#N)ccc3c1C2=O
inactive: Potency [3] | Potency [4] | Potency [5] | Potency [6] | outcome [8] | Potency [9] | outcome [10] | Potency [11]

NCCCC(=O)O
inactive: outcome [13] | outcome [14] | outcome [2] | Potency [3] | Potency [4] | Potency [5] | Potency [6] | Potency [7]

COC(=O)C[C@](O)(CCCC(C)(C)O)C(=O)O[C@@H]1C(OC)=C[C@]23CCCN2CCc2cc4c(cc2[C@H]13)OCO4
active: Potency [7] 3160 nM | Potency [9] 891 nM | Potency [15] 136 nM | Potency [16] 68.1 nM
inactive: Potency [3] | Potency [4] | Potency [5] | Potency [6] | outcome [8] | Potency [11]

NC(=O)c1cc[n+](CC2=C(C(=O)O)N3C(=O)[C@@H](NC(=O)[C@@H](c4ccccc4)S(=O)(=O)[O-])[C@H]3SC2)cc1
inactive: Potency [1] | outcome [2] | Potency [3] | Potency [4] | Potency [5] | Potency [6] | Potency [7] | outcome [8] | Potency [9] | outcome [10] | Potency [11]
2.35%: activity change, negative = inhibition [12]

Nc1ncnc2c1ncn2[C@@H]1O[C@H](COP(=O)(O)OP(=O)(O)OP(=O)(O)O)[C@@H](O)[C@H]1O
inactive: Potency [3] | Potency [4] | Potency [5] | Potency [6] | outcome [7] inactive [at 0.573 µM] | activity change, negative = cytotoxicity [8] -18.7% [at 0.573 µM] | activity change, negative = inhibition [9] -11.5% [at 0.573 µM] | activity change, negative = cytotoxicity [10] -8.27% [at 0.573 µM] | activity change, negative = cytotoxicity [11] -13.7% [at 0.702 µM]

CC(=O)O[C@H]1C[C@@H]2CC[C@H]3[C@H]4C[C@H]([N+]5(C)CCCCC5)[C@@H](OC(C)=O)[C@@]4(C)CC[C@@H]3[C@@]2(C)C[C@H]1[N+]1(C)CCCCC1
inactive: Potency [3] | Potency [4] | Potency [5] | Potency [6] | Potency [7] | outcome [8] | Potency [9] | outcome [10] | Potency [11] | Potency [12]
-10.4%: activity change, negative = inhibition [12]
